Screening data: PubChem, The Scripps Research Institute Molecular Screening Center
MITF primary: MITF inhibitors, primary screen, biochemical, AlphaScreen, human; AlphaScreen MITF homodimerization, bead proximity signal; Microphthalmia-associated transcription factor (Homo sapiens), O75030; actives 0.91% (n = 650,000); inhibition, % at 2.6 µM; in the data active = inhibition above about 50%;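 also: 0% = vehicle wells with protein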
GPR151 activ: activators of human GPR151, primary screen, cell-based, PathHunter beta-arrestin, luminescence | G-protein coupled receptor 151 (Homo sapiens), Q8TDV0 | PathHunter beta-arrestin GPR151 cells | activation, % at 11.2 µM | actives 1% (n = 650,000) | AID 1508602, 2020; in the data active = activation above about 4.9%;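 also: 0% = median of compound wells and 100% = cells with positive control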
Target sequence (Q8TDV0 whole entry, looked up): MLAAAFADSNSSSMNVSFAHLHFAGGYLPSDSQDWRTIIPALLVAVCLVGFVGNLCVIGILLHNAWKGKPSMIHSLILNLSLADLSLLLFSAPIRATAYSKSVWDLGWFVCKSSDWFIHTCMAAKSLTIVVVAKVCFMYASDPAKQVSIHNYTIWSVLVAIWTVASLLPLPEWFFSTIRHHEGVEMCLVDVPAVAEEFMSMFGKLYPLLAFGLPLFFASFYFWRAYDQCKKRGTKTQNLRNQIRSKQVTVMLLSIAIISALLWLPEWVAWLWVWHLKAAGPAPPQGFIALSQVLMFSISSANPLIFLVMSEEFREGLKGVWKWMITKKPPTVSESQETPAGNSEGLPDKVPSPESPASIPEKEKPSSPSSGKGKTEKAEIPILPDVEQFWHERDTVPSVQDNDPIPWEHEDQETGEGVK
FBW7 act: FBW7 E3 ligase activators, primary screen, biochemical, AlphaScreen, human. F-box/WD repeat-containing protein 7 (Homo sapiens), Q969H0. actives 0.13% (n = 650,000). normalized activity (activation), % at 26.1 µM. AlphaScreen FBW7–phospho-cyclin E peptide binding, activator screen; in the data active = normalized activity above about 1.9%;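 also: purified mutant Fbw7 with reduced substrate affinity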
TEAD-YAP inh: TEAD-YAP interaction inhibition, primary screen, TEAD-YAP interaction inhibitor project, luminescence, HEK-TIYL cells | TEAD-Gal4/YAP UAS-luciferase luminescence | inhibition, % at 9.12 µM | actives 1.4% (n = 640,000); in the data active = inhibition above about 32%;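 also: 0% = median of test compound wells and 100% = reference inhibitor wells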
MITF inh conf: MITF inhibitors, retest of hits, confirmation, biochemical, AlphaScreen, triplicate; shares compounds with MITF primary; AlphaScreen MITF homodimerization, biotin/His-MITF beads; inhibition, % at 2.6 µM; actives 16% (n = 4,700); AID 1259372, 2018;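 active = inhibition above a cutoff derived from the DMSO control wells, cut at about 28% in these data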;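 also: 0% = MITF dimer wells with DMSO only; inhibitors lower the bead chemiluminescence by keeping MITF from dimerizing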
AlphaScreen DR: AlphaScreen optical interference compounds, dose response, counter-screen, biochemical, HTS. shares compounds with MITF primary. AlphaScreen optical interference counterscreen, cell-free. IC50, µM. actives 6% (n = 480). AID 1259373, 2018; call rule not given here
AlphaScreen intf2: AlphaScreen optical interference compounds, counter-screen for MITF inhibitor project, biochemical, triplicate. inhibition, % at 2.6 µM. AID 1259376, 2018. LysRS AlphaScreen counterscreen, signal interference. shares compounds with MITF primary. actives 7.6% (n = 4,700);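 active = inhibition above a cutoff derived from the DMSO control wells, cut at about 30% in these data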
* = called active by the depositor; . = no result given. This is a sample that favours compounds with a hit; in the whole collection about 3.5% have one here.

SMILES | MITF primary | GPR151 activ | FBW7 act | TEAD-YAP inh | MITF inh conf | AlphaScreen intf2 | others
CN1CC=C(c2noc(CCC(=O)Nc3ccc(F)cc3Cl)n2)CC1 | 31 | -1 | 2 | -5 | . | .
COc1ccc(CN2CCN(CCO)CC2)cc1Br | 77* | -1 | 0 | -2 | 5 | -2
COc1ccc(N2CCN(Cc3ccc(N(C)C)cc3)CC2)cc1 | 71* | -1 | -1 | 2 | . | .
COc1ccc(CN2CCN(Cc3ccccc3Cl)CC2)cc1 | 81* | -1 | 0 | 3 | 0 | 9
N#CCCn1cc(C(=O)Nc2cccc([N+](=O)[O-])c2)c(-c2cccc(Cl)c2)n1 | 2 | 1 | 0 | -16 | . | .
Fc1ccc(CN2CCN(Cc3ccc(F)cc3)CC2)cc1 | 74* | 0 | 0 | 4 | 9 | -7
CN(C(=O)Oc1ccnc2cc(Cl)ccc12)c1ccccc1 | 3 | -1 | 0 | -5 | . | .
CN1CCN(CC#CCOc2ccc(Cl)cc2)CC1 | 54* | -1 | 0 | -8 | 9 | 12
Cc1c(C(=O)OCCN(C)C)oc2ccccc12 | 17 | 1 | 1 | 1 | . | .
Cc1cccc(OCC(=O)N2CCN(Cc3ccc(Br)cc3)CC2)c1 | 70* | 2 | 0 | 7 | 11 | 9
COc1ccc(CN2CCN(Cc3cccc(Cl)c3)CC2)cc1 | 83* | 1 | 0 | 6 | 19 | 14
CSc1ccc(CN2CCN(C(=O)COc3ccc(Cl)cc3)CC2)cc1 | -7 | 1 | 0 | 15 | . | .
CC(C)C/C(=N/O)c1c[nH]c2ccccc12 | -4 | 2 | 0 | -4 | . | .
CCCN1CCC(N(C(=O)CC)c2ccc3[nH]c(C)cc3c2)CC1 | 23 | 1 | 0 | -4 | . | .
OCCN1CCN(Cc2ccc(F)c(Br)c2)CC1 | 73* | 0 | 0 | 2 | -4 | -4
COCC1CCCN(CC(=O)Nc2cccnc2)C1 (stereo not drawn) | 75* | -1 | 0 | -5 | 11 | 14
O=[N+]([O-])c1ccc(CN2CCN(c3ccc(F)cc3)CC2)cc1 | 40 | 2 | 0 | 13 | . | .
CN1CCN(Cc2ccccc2F)CC1 | 52* | 0 | 0 | 9 | 1 | 1
FC(F)(F)c1ccccc1CNCCc1ccc2c(c1)OCO2 | 55* | 1 | 0 | 8 | -16 | -2
CC(C)(C)n1cc(C(=O)c2ccc3ccccc3c2O)cn1 | -9 | 0 | 0 | 50* | . | .
CCN1CCN(Cc2cccc([N+](=O)[O-])c2)CC1 | -11 | 0 | 0 | -2 | . | .
COc1ccc(CN2CCN(Cc3ccc(Cl)cc3)CC2)cc1Br | 80* | -1 | 0 | 12 | 6 | 7
COc1cccc(CN2CCN(Cc3cccc(Cl)c3)CC2)c1 | 70* | -1 | 0 | 17 | 14 | 20
c1ccc2c(N3CCNCC3)cccc2c1 | -16 | 4 | 0 | 2 | . | .
Cc1ccc(CN2CCN(Cc3ccccc3Cl)CC2)cc1 | 59* | 1 | 0 | -8 | -3 | 1
SMILES | MITF primary | GPR151 activ | FBW7 act | TEAD-YAP inh | MITF inh conf | AlphaScreen intf2 | others
COc1ccc(CN2CCN(Cc3ccccc3C)CC2)cc1Br | 83* | 0 | 0 | 1 | -2 | 2
COc1cccc(NC2=NC(C)(C)CS2)c1 | 1 | 3 | 0 | -32 | . | .
COc1cc(Br)c(CN2CCN(CCO)CC2)cc1OC | 16 | -1 | 0 | -5 | . | .
Nc1ncnc2c1ncn2[C@@H]1O[C@H](COP(=O)(O)CP(=O)(O)OP(=O)(O)O)[C@H](O)C1O (stereo partly drawn) | 11 | -1 | 0 | -4 | . | .
CCN1CCN(Cc2ccc(NC(=O)CCc3nc(C4=CCN(C)CC4)no3)cc2)CC1 | 59* | 0 | 3.9* | 5 | 63* | 42*
CC1(C)C(C=C(Cl)Cl)C1C(=O)OC(C#N)c1ccc(F)c(Oc2ccccc2)c1 (stereo not drawn) | 7 | 0 | 0 | 1 | . | .
COc1ccccc1CN1CCN(Cc2cccc(C)c2)CC1 | 69* | -2 | 0 | -7 | 8 | 9
COc1ccc(CN2CCN(Cc3ccccc3)CC2)c(O)c1 | 11 | 1 | 0 | -3 | . | .
CCc1ccc(CN2CCN(Cc3ccc(Cl)cc3)CC2)cc1 | 76* | 0 | 0 | 4 | 11 | 18
O=C1CC(=O)N(c2ccc(Cl)cc2)C(=S)N1 | 13 | 2 | 0 | -4 | . | .
CCCCOc1ccc(C2SCC(=O)Nc3c2c(=O)[nH]n3C2CCOC(C)(C)C2)cc1 (stereo not drawn) | 6 | 0 | 0 | 4 | . | .
CCC(C)N1CCN(Cc2cc(OC)c(OC)cc2OC)CC1 (stereo not drawn) | 64* | -1 | 0 | -5 | -1 | 2
COc1ccccc1N1CCN(C2CCCN(C(=O)Cc3cn4ccsc4n3)C2)CC1 (stereo not drawn) | 11 | 1 | 0 | 3 | . | .
OCCN1CCN(Cc2ccc(Cl)c(Cl)c2)CC1 | 83* | 2 | 0 | 5 | 6 | 1
O=C(Oc1cccc2cccnc12)c1cccc(S(=O)(=O)N2CCCCCC2)c1 | -4 | -1 | 0 | 1 | . | .
CCOc1ccc(CN(CCc2ccc3c(c2)OCO3)Cc2ccc([N+](=O)[O-])cc2)cc1 | 54* | -3 | 0 | 3 | 1 | 15
Cc1ccc(-n2c(CN)nc3ccccc3c2=O)cc1 | 5 | 4 | 1 | 3 | . | .
OCCN1CCN(Cc2ccc(Cl)cc2Cl)CC1 | 51* | 0 | 0 | 8 | 2 | 1
CC1CCCCN1C(=O)CN1C2CCC1CC(O)(c1cccnc1)C2 (stereo not drawn) | 0 | 0 | 0 | 6 | . | .
CC(=O)c1ccc(-c2ccccc2)cc1 | -9 | 0 | 0 | -28 | . | .
O=C1CN=C(c2ccccc2)c2oc3ccc(Br)cc3c2N1 | -1 | 2 | 0 | 0 | . | .
CCCC12CN3CC(C)(CN(C1)C3(C)CC)C2=O (stereo not drawn) | -2 | 1 | 0 | 2 | . | .
O=c1c2ccccc2nc(-c2ccccc2)n1-c1ccccc1O | 68* | 0 | 0 | 12 | 32* | -6 | AlphaScreen DR=>6.5
CCn1nc(/C=C\c2ccccc2)nc2c(=O)n(C)c(=O)nc1-2 | 4 | -6 | 0 | 40* | . | .
OCCNc1c2c(nc3ccccc13)CCCC2 | 1 | 1 | 0 | -9 | . | .
O=C(O)c1nc(Cl)c(Cl)c(N2CC2)c1Cl | -4 | 0 | 0 | 6 | . | .
CCOc1cccc(OCC)c2c(C)[n+](C)c(C)c1-2 | 73* | 0 | 0 | -34 | 79* | 3 | AlphaScreen DR=>5.1
